A short description of this experiment: inhibitors of VEEV TC-83 cytopathic effect, confirmation, Vero cells (AID 588727). The note with it: VEEV TC-83 cytopathic effect inhibition, at 20 µM. In general terms: Cytopathic effects are the visible damage that an infection or toxin causes in cultured cells.
The mark [1] stands for this setting: stronger effect = higher value unless noted.
The mark [2] stands for this setting: measured here: 10K pilot screen inhibition, stronger effect = higher value.

The whole screen tested about 350,000 compounds, of which about 450 (0.13%) were called active. The rule behind the calls is not given here. The list is a sample of the results. Measured potencies and affinities stand elsewhere.

What is called inhibition is the drop in the measured response relative to a control, in per cent.

With `O=C(CSc1ncn[nH]1)N/N=C/c1ccc(Br)cc1`, the inhibition under setting [1] was 0.58% (inactive).

Turning to `Cc1ccccc1NC(=O)COC(=O)C1C2CC3OC(=O)C1C3C2` (configuration not stated), the inhibition under setting [1] is 0.18% (inactive).

In the case of `Cc1nc2c(c(=O)n1CCC1=CCCCC1)c1nc3ccccc3nc1n2/N=C/c1ccccc1`, the inhibition entry under setting [1] is “inactive”.

On to `Cc1onc(-c2ccccc2)c1-c1nnc(CN2CCN(S(=O)(=O)c3ccccc3F)CC2)o1`, for which, under setting [1], the inhibition was 7.39% (inactive).

`COc1ccc(C(=O)NC(=O)Nc2ncccc2C)cc1`: the inhibition under setting [1] is 3.84% (inactive).

As for `Cc1ccc(C(=O)NCC(=O)Nc2ncccc2C)s1`, under setting [1], the inhibition result is “inactive”.

For the molecule `CCCCc1nc2sc3c(c2c(=O)n1NC(=O)c1ccco1)CC(C)(C)OC3`, the inhibition under setting [1] is 0.57% (inactive).

As to `OCCNC(=S)NCc1ccccc1`, the inhibition under setting [1] was 0.77% (inactive).

On to `O=C(NCC(=O)N(c1cccc(F)c1)C(C(=O)NC1CCCC1)c1cccnc1)c1cccs1` (configuration not stated), for which the inhibition entry under setting [1] is “inactive”.

Turning to `O=C(C1CCCCC1)N(Cc1nc2sc3c(c2c(=O)[nH]1)CCCC3)Cc1cccs1`, the inhibition under setting [1] was 2.95% (inactive).

As for `Cc1sc2nc(CN(C(=O)c3cccs3)C3CCCC3)[nH]c(=O)c2c1C`, the inhibition under setting [1] was 5.66% (inactive).

In the case of `S=c1[nH]nc(-c2ccccn2)n1/N=C/c1ccc(-c2ccccc2Cl)o1`, the inhibition under setting [1] is 24.7% (inactive).

As for `Cc1ccc(-c2ccc(/C=N\n3cnnc3)o2)c(Br)c1`, the inhibition under setting [1] is 1.33% (inactive).

Take `Cc1n[nH]c(=S)n1/N=C/c1ccc(-c2ccccc2[N+](=O)[O-])o1`: the inhibition under setting [1] was 2.62% (inactive).

As to `Clc1ccccc1-c1ccc(/C=N/n2cnnc2)o1`, the inhibition under setting [1] was 1.39% (inactive).

Take `Cc1nnc(C)n1/N=C/c1ccc(-c2ccccc2Cl)o1`: the inhibition result under setting [1] is “inactive”.

Take `S=c1[nH]nc(-c2cccc(Cl)c2)n1/N=C/c1ccc(-c2ccccc2Br)o1`: under setting [1], the inhibition was 23.7% (inactive).

Regarding `COc1ccc(CNC(=O)CNC(C)c2ccc(F)cc2)cc1` (configuration not stated), under setting [1], the inhibition result is “inactive”.

Consider `O=C(Cn1nc(Cc2cccnc2)c2ccccc2c1=O)NCc1ccc(F)cc1`, for which, under setting [1], the inhibition is 0% [measured here: 10K pilot screen inhibition, stronger effect = higher value] and the call was inactive.

Regarding `Cc1ccc(NC(=O)CSc2ncn[nH]2)cc1S(=O)(=O)N1CCOCC1`, the inhibition under setting [1] was 0.49% (inactive).

`O=C(CNS(=O)(=O)c1ccccc1)OCc1cccc([N+](=O)[O-])c1`: the inhibition under setting [1] was 6.33% (inactive).

`CN1CCN(c2nc3c(c(=O)[nH]c(=O)n3C)n2CCOc2ccccc2)CC1`: the inhibition under setting [1] was 1.82% (inactive).

Consider `COC(=O)C(NC(=O)CCC(=O)N[C@@H](C(=O)OC)c1ccccc1)c1ccccc1` (some centres not stated), for which the inhibition under setting [1] is 0.43% (inactive).

As for `O=C(Nc1ccccc1Cl)OC1CCCCC1`, under setting [1], the inhibition is 0.52% (inactive).

For `Cc1c(C(=O)N(C)Cc2ccc(OC(F)F)cc2)oc2ccccc12`, the inhibition entry under setting [1] was “inactive”.

As to `Cn1c(=O)c2c(nc(N/N=C/c3c(O)n(C4CCCCC4)c(=S)[nH]c3=O)n2C)n(C)c1=O`, the inhibition under setting [1] is 0.22% (inactive).

With `C/C(=N\NC(=O)c1ccncc1)c1c(O)n(Cc2ccccc2)c(=O)[nH]c1=O`, the inhibition under setting [1] is 2.16% (inactive).

On to `CNc1ccc(Br)cc(C(=O)/C=C/c2ccc(OC)cc2)c1=O`, for which the inhibition under setting [1] was 7.55% (inactive).

For `CNc1ccc(Br)cc(C(=O)/C=C/c2cccc(OC)c2OC)c1=O`, the inhibition under setting [1] was 13.1% (inactive).

For the molecule `CNc1ccc(Br)cc(C(=O)/C=C/c2ccc3c(c2)OCO3)c1=O`, the inhibition runs as follows: (stronger effect = higher value) 7.74% (inactive); under setting [2], 6.21%.

Regarding `CNc1ccc(Br)cc(C(=O)/C=C/c2ccc(OC)cc2OC)c1=O`, the inhibition runs as follows: (stronger effect = higher value) 1.14% (inactive); under setting [2], 6.96%.

In the case of `CNc1nc(C)c(C#N)c(-c2ccccc2)c1C(C)=O`, the inhibition under setting [1] is 0.76% (inactive).

With `CC[C@]12c3[nH]c4ccccc4c3CCN1C(=O)C(CC(=O)NCCC1=CCCCC1)C[C@@H]2C(=O)N1CCN(C(=O)c2ccco2)CC1` (some centres not stated), the inhibition result under setting [1] was “inactive”.

In the case of `CC(C)c1c(C(=O)N/N=C/c2ccc(OCc3ccccc3)cc2)nnn1-c1nonc1N`, under setting [1], the inhibition is 2.29% (inactive).

For the molecule `FC(F)(F)c1cccc(Cc2noc(CN(Cc3ccccn3)CC3CCCO3)n2)c1` (configuration not stated), the inhibition under setting [1] was 6.18% (inactive).

Turning to `CCc1ccccc1NC(=O)C1=CN2CCS(=O)(=O)N=C2C=C1`, the inhibition under setting [1] was 4.92% (inactive).

`COC(=O)c1ccc(CSc2ccccc2NC(=S)Nc2cccc(SC)c2)o1`: the inhibition under setting [1] was 5.66% (inactive).

As for `COC(=O)[C@@H](Cc1ccccc1)NC(=O)CC[C@H]1O[C@@H](n2cc(C)c(=O)[nH]c2=O)C[C@@H]1O`, the inhibition entry under setting [1] is “inactive”.

Regarding `C=CCn1c(SCC(=O)c2cccs2)nc2sc(C)cc2c1=O`, under setting [1], the inhibition was 5.28% (inactive).

Turning to `Cc1sc2nc(SCC(=O)c3cccs3)n(Cc3ccco3)c(=O)c2c1C`, the inhibition under setting [1] was 0.85% (inactive).

For the molecule `CCOCCCNC(=O)c1cn(C)c(=O)c2cc(OC)c(OC)cc12`, under setting [1], the inhibition is 2.15% (inactive).

With `c1ccc(C(c2c[nH]c3ccccc23)c2c[nH]c3ccccc23)nc1`, under setting [1], the inhibition was 6.07% (inactive).

With `CCOCc1nnc(NC(=O)c2c(-c3ccccc3)noc2C)s1`, the inhibition under setting [1] is 2.18% (inactive).

Consider `CCOC(=O)c1c(-c2cccc(C)c2)csc1NC(=O)C1CC=CCC1C(=O)O` (configuration not stated), for which the inhibition under setting [1] is 1.95% (inactive).

Turning to `CCC(CC)c1nnc(NC(=O)c2c(-c3ccccc3)noc2C)s1`, under setting [1], the inhibition result is “inactive”.

As to `COC(=O)c1sccc1NC(=O)c1c(-c2ccccc2)noc1C`, the inhibition under setting [1] is 0.71% (inactive).

Take `CCOC(=O)c1c(-c2ccc(F)cc2)csc1NC(=O)c1c(-c2ccccc2)noc1C`: under setting [1], the inhibition is 9.91% (inactive).

Consider `COC(=O)c1c(-c2ccccc2)noc1C`, for which, under setting [1], the inhibition result is “inactive”.

Regarding `Cn1c(=O)c2c(nc(OCc3cccnc3)n2Cc2c(F)cccc2Cl)n(C)c1=O`, the inhibition entry under setting [1] was “inactive”.

Take `Cc1ccc(NC(=O)C2CC(=O)N(c3ccc4c(c3)OCCO4)C2)nc1` (configuration not stated): the inhibition under setting [1] is 0.81% (inactive).

Take `COc1ccc(NC(=O)c2cc(S(=O)(=O)Nc3ccc(OC)cc3)cs2)cc1`: under setting [1], the inhibition was 1.17% (inactive).

As for `O=C1CCc2cc(S(=O)(=O)N3CCC(C(=O)NC4CCCCCCC4)CC3)ccc2N1`, the inhibition under setting [1] is 0.11% (inactive).

Regarding `CC1CCCCN1C(=O)CSc1nc(N)cc(=O)[nH]1` (configuration not stated), the inhibition under setting [1] is 0.79% (inactive).

In the case of `COC(=O)Cc1ccc(NC(=S)NCCSc2ccc(C)cc2)cc1`, the inhibition under setting [1] was 0.04% (inactive).

As to `CCOC(=O)c1cnc(N2CCOCC2)[nH]c1=O`, the inhibition entry under setting [1] is “inactive”.

For the molecule `O=c1ccc(Cl)cn1Cc1ccccc1F`, the inhibition under setting [1] was 0.68% (inactive).

For the molecule `CCCNC(=O)CSc1nnc(NC(=O)C2CC(=O)N(c3ccccc3OC)C2)s1` (configuration not stated), the inhibition under setting [1] is 0.13% (inactive).

As to `CN(C)CCCNc1nc(N)c([N+](=O)[O-])c(NC2CCCCC2)n1`, under setting [1], the inhibition is 1.04% (inactive).

Consider `Nc1nc(NCCO)nc(NC2CCCCC2)c1[N+](=O)[O-]`, for which the inhibition under setting [1] is 3.17% (inactive).

(Values after PubChem BioAssay AID588727 (Southern Research Specialized Biocontainment Screening …, 2011).)
